Data from PubChem BioAssay (NCI).
Compounds without any hit were thinned out: in the full panel of roughly 83,000, 20% have a hit.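 Compound tested at a single concentration for 48 hours in 96-well plates; a percent growth value below 10 was scored as active.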 A number with no mark means an inactive call. Activity calls are given as the source filed them.

Key:
Assay in all cases: NCI-60 one-dose screen, 48 h (100 = growth as untreated, 0 = no growth, -100 = all killed)
Conditions in all cases: 10 µM unless noted
[1] = test system: SK-MEL-2 melanoma
[2] = test system: EKVX NSCLC
[3] = test system: SN12C renal
[4] = test system: UO-31 renal
[5] = test system: TK-10 renal
[6] = test system: ACHN renal
[7] = test system: CAKI-1 renal
[8] = test system: A498 renal
[9] = test system: CCRF-CEM leukemia
[10] = test system: MOLT-4 leukemia
[11] = test system: SR leukemia
[12] = test system: OVCAR-8 ovarian
[13] = test system: OVCAR-5 ovarian
[14] = test system: OVCAR-4 ovarian
[15] = test system: SK-OV-3 ovarian
[16] = test system: IGROV1 ovarian
[17] = test system: OVCAR-3 ovarian
[18] = test system: HS 578T breast
[19] = test system: NCI/ADR-RES ovarian

Structure (SMILES) | growth [1] | growth [2] | growth [3] | growth [4] | growth [5] | growth [6] | growth [7] | growth [8] | growth [9] | growth [10] | growth [11] | growth [12] | growth [13] | growth [14] | growth [15] | growth [16] | growth [17] | growth [18] | growth [19]
O=C1c2cccc3cccc(c23)C(=O)N1N1C(=O)c2cccc3c(NC4CCCCC4)ccc(c23)C1=O | 105% | 89.3% | 91.7% | 66.3% | 126% | 92.2% | 79.9% | 95.5% | 89.1% | 89.6% | 90.2% | 96.2% | 90.6% | 96.8% | 92.1% | 102% | 105% | 103% | 95.4%
Cc1cc(-c2cc(C)c(N)cc2C)c(C)cc1N | 90.5% | 115% | 89.9% | 78.7% | 101% | 92.8% | 87.3% | 105% | 89.8% | 100% | 45.5% | 103% | 97.2% | 117% | 95.7% | 109% | 107% | 107% | 100%
Cc1cc(C)c(-c2c(N)cc(Br)cc2Br)c(N)c1 | 44.1% | 65.9% | 68.7% | 61.5% | 72% | 75.1% | 50.3% | 70.9% | 26.4% | 34.4% | 24.9% | 83.8% | 84.9% | 74.3% | 31.7% | 63.9% | 65% | 66.4% | 54.5%
CCCC1CCC(O)(C(C)(O)C(=O)NC2C(=O)N3NCCCC3C(=O)N(O)C(C)C(=O)N3NCCCC3C(=O)N3NCC(O)CC3C(=O)NC(C)C(=O)OC2C(C)C)OC1CC (centres undefined) | -43.7% (active) | -63.4% (active) | -67.9% (active) | 0.226% (active) | -85.3% (active) | -68.1% (active) | -82.6% (active) | -95.5% (active) | -84.5% (active) | -82.7% (active) | -87.6% (active) | -71.8% (active) | -98.4% (active) | -81% (active) | -96.3% (active) | -40% (active) | -89.9% (active) | -78.1% (active) | -76.7% (active)
NCCNc1nc2ccccc2c2c(=O)c3cccc(F)c3sc12 | 102% | 74.1% | 47.5% | 40.7% | 71.7% | 34.2% | 39.6% | 59.7% | 34.5% | 7.98% (active) | 12.3% | 46.5% | 81.8% | 48.3% | 78.8% | 48% | 53.1% | 67.6% | 53.9%
Cc1ccc2sc3c(NCCN)nc4ccccc4c3c(=O)c2c1 | 105% | 88% | 69.3% | 50.6% | 96.2% | 66.4% | 42.7% | 61.6% | 32.8% | 49% | -13.4% (active) | 80.1% | 97% | 67% | 88.4% | 72.4% | 63% | 85% | 80.5%
CCOC(=O)Nc1ccc(-c2nc(-c3cccc(OC)c3)c(-c3ccnc(Br)c3)[nH]2)cc1 | 38.3% | 30.1% | 48.9% | 16.3% | 71.4% | 24.3% | 32.7% | 22.4% | 16.7% | 14.3% | 9.48% (active) | 29.4% | 66.9% | 33.6% | 67.3% | 45.2% | 33.3% | -5.11% (active) | 27.6%
CC([C@H]1CCC2C3CCC4C(=O)C(NC=O)=CC[C@]4(C)C3CC[C@@]21C)N(C)C (some centres undefined) | 82.3% | 30.5% | 42% | -65% (active) | 84.1% | 58.2% | 57.6% | 65.1% | 28.7% | 41.2% | 54.3% | 55.9% | 93.2% | 6.05% (active) | 75.8% | 37.8% | 24.6% | 33.6% | 57.5%
COc1ccc2sc3c(NCCCNCCO)nc4ccccc4c3c(=O)c2c1 | 102% | 67.2% | 62% | 46.4% | 75% | 57.7% | 44% | 38.1% | 2.35% (active) | 16.4% | -46.9% (active) | 54.6% | 84.2% | 4.38% (active) | 85.7% | 45.9% | 0.904% (active) | 53% | 63.8%
CCOC(=O)c1cn2ncnc(Oc3ccc(NC(=O)NCCN4CCOCC4)c(Cl)c3)c2c1C | 113% | 96.3% | 95.8% | 80.8% | 98% | 99.5% | 87.7% | 85.2% | 96.6% | 106% | 105% | 101% | 96.4% | 96.3% | 92.2% | 101% | 105% | 91.4% | 101%
O=c1c2cc(F)cc(Cl)c2sc2c(NCCCNCCO)nc3ccccc3c12 | 107% | 88.2% | 83.4% | 59.8% | 100% | 83.8% | 71.2% | 56.2% | 15.8% | 60.6% | -6.83% (active) | 95.7% | 93.7% | 79.1% | 93.9% | 79.4% | 96.1% | 88.1% | 89.2%
Cc1ccc(-c2nc(N3CCN(C(=O)c4ccc(OC(F)(F)F)cc4)CC3)c3ccccc3n2)cc1 | 102% | 88.5% | 90.5% | 53.7% | 90.6% | 89.5% | 69.8% | 63.7% | 75.3% | 56.8% | 78.5% | 90.3% | 97.8% | 106% | 99.3% | 85.6% | 93.9% | 79.1% | 84.4%
NCCCNc1nc2ccccc2c2c(=O)c3cc(F)cc(F)c3sc12 | 111% | 96.8% | 80.8% | -95% (active) | 87.1% | -60.3% (active) | 61.1% | 43.5% | -6.51% (active) | 60.7% | -35.8% (active) | 69.7% | 50.9% | -62.3% (active) | 83.6% | 77.9% | 89.7% | 76.8% | 84%
O=C(/C=C/c1cccc2ccccc12)c1ccc(NC(=O)c2ccccc2CN2C(=O)c3ccccc3C2=O)cc1 | 95.5% | 81.4% | 80.3% | 50.7% | 100% | 73% | 37.9% | 88.5% | 39.7% | 51.2% | 23.5% | 75.4% | 96.6% | 58.7% | 82.3% | 79.1% | 34.7% | 66.2% | 61%
O=C1c2cccc3cccc(c23)C(=O)N1Nc1nc(NC2CCCCC2)nc(N2CCOCC2)n1 | 109% | 90% | 93.9% | 69.1% | 129% | 89.7% | 76.5% | 127% | 90.1% | 90% | 91% | 99% | 95.6% | 106% | 95.7% | 90.3% | 103% | 99.4% | 99.8%
COc1cccc(-c2nc(-c3ccc(NC(=O)OC(C)C)cc3)[nH]c2-c2ccnc(Br)c2)c1 | 25.6% | 27.6% | 30.8% | 9.01% (active) | 48.6% | 14.5% | 28% | -4.13% (active) | 18.3% | 10.3% | -2.3% (active) | 27.3% | 53.7% | 32.9% | 33.3% | 35.5% | 26.2% | -17.2% (active) | 27.7%
